Measurements published in article PMC10726135, “HNF4α isoforms regulate the circadian balance between carbohydrate and lipid metabolism in the liver”.
The full ranking holds about 18,000 sequences; the median of “log2 normalized intensity” is about 0.36, and the highest 2% start at about 7.3. The sample as a whole holds a higher share of the highest values than the screen did.

Target: T1, HNF4alpha8 (COS-7 nuclear extract) (Homo sapiens, UniProt P41235-5 1-452)
T1 sequence: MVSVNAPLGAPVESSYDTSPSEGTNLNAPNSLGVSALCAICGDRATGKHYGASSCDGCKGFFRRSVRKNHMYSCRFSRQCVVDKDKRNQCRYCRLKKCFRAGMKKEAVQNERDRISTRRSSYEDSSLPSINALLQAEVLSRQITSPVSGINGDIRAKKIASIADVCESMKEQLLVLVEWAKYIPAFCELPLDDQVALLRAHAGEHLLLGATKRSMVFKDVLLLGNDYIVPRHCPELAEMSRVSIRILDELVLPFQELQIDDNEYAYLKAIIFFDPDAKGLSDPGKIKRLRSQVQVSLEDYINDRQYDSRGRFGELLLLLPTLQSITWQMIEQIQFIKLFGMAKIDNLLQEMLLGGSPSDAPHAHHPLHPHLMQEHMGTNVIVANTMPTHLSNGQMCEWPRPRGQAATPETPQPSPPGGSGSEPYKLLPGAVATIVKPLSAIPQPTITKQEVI
Experiment: protein-binding microarray; COS-7 nuclear extract on double-stranded Agilent 4x180k PBM; binding buffer, salt, pH and temperature not given in the material; high values mean tight binding
Conditions: chain copies: 2; label: 3' end of strand 1 on the slide; dsDNA, one strand shown
Summary of the method: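 Double-stranded oligonucleotides of ~60 nt, representing ~44,000 test sequences in quadruplicate, made up a custom Agilent SurePrint G3 4x180k array. Nuclear extracts from COS-7 cells transiently transfected by CaPO4 with a human HNF4α isoform expression vector were applied, and bound HNF4α was imaged at 2-µm resolution on an Agilent G2565CA scanner. Binding signal refers to the background-corrected, normalized gProcessedSignal output of Agilent software.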

Question: Which binding signal does the source give for “TCAGTTGCAGAAAAACAGGTTCTGCAACACGCCTAGGGAGATTAGAGTATCGGTCGA” here?
Answer: 0.876 log2 normalized intensity

Question: For “GCAGTGAGGGTGGGTTCAAAGGTCAGAAAAGCCTAGGGAGATTAGAGTATCGGTCGA”, which binding signal is on record?
Answer: 8.97 log2 normalized intensity

Question: “CACAGCTCGACCTTTGACCTTCGGCTTCCCGCCTAGGGAGATTAGAGTATCGGTCGA” was tested. Which binding signal did it give?
Answer: 9.06 log2 normalized intensity

Question: With “GACCTTTGGACTTGATAGAGTTTAAGTCTTGCCTAGGGAGATTAGAGTATCGGTCGA” as the sequence, how does the binding signal read?
Answer: 7.2 log2 normalized intensity

Question: How did the binding signal turn out when “TTCAAATTCTTTGCCATGACCTTTGAAGCCGCCTAGGGAGATTAGAGTATCGGTCGA” was run?
Answer: 7.52 log2 normalized intensity

Question: For “ACAGGTGCTCTTTATCAGCACCAAGAACAAGCCTAGGGAGATTAGAGTATCGGTCGA”, which binding signal is on record?
Answer: -0.837 log2 normalized intensity

Question: For “TGATAGCCATCTGGTGGACTTTGCTCTGCTGCCTAGGGAGATTAGAGTATCGGTCGA”, which binding signal is on record?
Answer: 8.15 log2 normalized intensity

Question: With “CACAAACATACAACCATCAAAGGTCACTTTGCCTAGGGAGATTAGAGTATCGGTCGA” as the sequence, how does the binding signal read?
Answer: 4.93 log2 normalized intensity

Question: For “TGAAAGTTCTCTGGGCTTTTTGATCTTGTCGCCTAGGGAGATTAGAGTATCGGTCGA”, which binding signal is on record?
Answer: 1.25 log2 normalized intensity

Question: For “TTTCTCTTTTGACCTTTGGACTTTCACATTGCCTAGGGAGATTAGAGTATCGGTCGA”, which binding signal is on record?
Answer: 11 log2 normalized intensity

Question: How did the binding signal turn out when “GGGCTTTTGTCACATTCCAGACTTTGTACAGCCTAGGGAGATTAGAGTATCGGTCGA” was run?
Answer: 5.85 log2 normalized intensity

Question: For “AATTGACCTTTGATCACTCATGGGCAAGATGCCTAGGGAGATTAGAGTATCGGTCGA”, which binding signal is on record?
Answer: 6.41 log2 normalized intensity

Question: For “GAGAGTTCCCTTGGAATGCCAGATGACCTTGCCTAGGGAGATTAGAGTATCGGTCGA”, which binding signal is on record?
Answer: 4.6 log2 normalized intensity

Question: For “AGATGGGGTGAACTTTGGACCACATATAGAGCCTAGGGAGATTAGAGTATCGGTCGA”, which binding signal is on record?
Answer: 7.98 log2 normalized intensity

Question: How did the binding signal turn out when “AAAGATTGCAGCAAGGAATTCAACCCTTGTGCCTAGGGAGATTAGAGTATCGGTCGA” was run?
Answer: 2.23 log2 normalized intensity

Question: How did the binding signal turn out when “CAAAAGTTCAAACTTTATTTGATGATGAAGGCCTAGGGAGATTAGAGTATCGGTCGA” was run?
Answer: 0.503 log2 normalized intensity

Question: How did the binding signal turn out when “GTTTCTCAAGTGATCGAAGGTCAACTTATCGCCTAGGGAGATTAGAGTATCGGTCGA” was run?
Answer: 4.63 log2 normalized intensity

Question: For “GAAGGAGAGTGACCTCTGCTTGAAGGCATTGCCTAGGGAGATTAGAGTATCGGTCGA”, which binding signal is on record?
Answer: 1.78 log2 normalized intensity

Question: “AGTCCAAAGGTCTGAGAACCAAGAGAGCCAGCCTAGGGAGATTAGAGTATCGGTCGA” was tested. Which binding signal did it give?
Answer: 1.62 log2 normalized intensity

Question: “CACTTTCCACTCTCTACTGATATGTCCTCCGCCTAGGGAGATTAGAGTATCGGTCGA” was tested. Which binding signal did it give?
Answer: 1.83 log2 normalized intensity

Question: How did the binding signal turn out when “TATCAGTGTTGACCTCTGGACCTCATCTTCGCCTAGGGAGATTAGAGTATCGGTCGA” was run?
Answer: 6.23 log2 normalized intensity

Question: For “ACTTTGCCCTTTTTTTCTCTCCCCTTTTAAGCCTAGGGAGATTAGAGTATCGGTCGA”, which binding signal is on record?
Answer: 2.63 log2 normalized intensity

Question: With “ATAAATAAAGCCCTGGGGTAATAAAAGTGTGCCTAGGGAGATTAGAGTATCGGTCGA” as the sequence, how does the binding signal read?
Answer: -0.134 log2 normalized intensity

Question: For “TAGGCATTGTCTTGAAAGATAAAGTGTCTCGCCTAGGGAGATTAGAGTATCGGTCGA”, which binding signal is on record?
Answer: 1.48 log2 normalized intensity

Question: With “TGCCCTCACAGGTTCCAGCATGGACTTCACGCCTAGGGAGATTAGAGTATCGGTCGA” as the sequence, how does the binding signal read?
Answer: 3.32 log2 normalized intensity

Question: Which binding signal does the source give for “GCCTGCCCTTCGCTCCCCGACCTCCTGCTGGCCTAGGGAGATTAGAGTATCGGTCGA” here?
Answer: 2.62 log2 normalized intensity

Question: Which binding signal does the source give for “AGATTCTTTCTTCCTTTTGAAAAAGTGAGTGCCTAGGGAGATTAGAGTATCGGTCGA” here?
Answer: 0.567 log2 normalized intensity

Question: Which binding signal does the source give for “TAAAATGGACTTTGTGGGCCAAAAGCAGCCGCCTAGGGAGATTAGAGTATCGGTCGA” here?
Answer: 2.65 log2 normalized intensity

Question: “ATCAGAGCAAAGTTCAATTTCCAACAAATGGCCTAGGGAGATTAGAGTATCGGTCGA” was tested. Which binding signal did it give?
Answer: 3.74 log2 normalized intensity

Question: “GGGTCAGAACCTGCCCATGACCTTTGGACTGCCTAGGGAGATTAGAGTATCGGTCGA” was tested. Which binding signal did it give?
Answer: 10.8 log2 normalized intensity

Question: “AGGATGTGTGCTCGAGGTGGACTTTCCCCCGCCTAGGGAGATTAGAGTATCGGTCGA” was tested. Which binding signal did it give?
Answer: 6.75 log2 normalized intensity

Question: How did the binding signal turn out when “ATTGCCGACCTCATGAGTAGAGAGCAATCAGCCTAGGGAGATTAGAGTATCGGTCGA” was run?
Answer: -0.943 log2 normalized intensity

Question: “AATGTGCCCTTTGACCTCTCTCTCCTAACTGCCTAGGGAGATTAGAGTATCGGTCGA” was tested. Which binding signal did it give?
Answer: 7.21 log2 normalized intensity

Question: “GTCCATCACCTGGCTCTGAAAAACAAAATGGCCTAGGGAGATTAGAGTATCGGTCGA” was tested. Which binding signal did it give?
Answer: -0.567 log2 normalized intensity

Question: How did the binding signal turn out when “CTTTGAGATTTGCATTCATGATCTTAGATAGCCTAGGGAGATTAGAGTATCGGTCGA” was run?
Answer: 0.242 log2 normalized intensity

Question: For “TTGCCATGACCTTTGAAGCCCAGAACACTCGCCTAGGGAGATTAGAGTATCGGTCGA”, which binding signal is on record?
Answer: 4.51 log2 normalized intensity

Question: For “GACCTTCAGATGCAGTCCAGAAGGTCAGGAGCCTAGGGAGATTAGAGTATCGGTCGA”, which binding signal is on record?
Answer: 4.19 log2 normalized intensity

Question: Which binding signal does the source give for “AGTGACCCTGTCTCTCAGTCTCTGTGGGAGGCCTAGGGAGATTAGAGTATCGGTCGA” here?
Answer: 1.23 log2 normalized intensity

Question: For “GGGCGTGTGTTAGACTTTGGACCTGGCCTGGCCTAGGGAGATTAGAGTATCGGTCGA”, which binding signal is on record?
Answer: 7.98 log2 normalized intensity

Question: “ATGGGATGACCTTTGAGCAATAGGAAATGGGCCTAGGGAGATTAGAGTATCGGTCGA” was tested. Which binding signal did it give?
Answer: 4.79 log2 normalized intensity

Question: “TCACCATATCCCTGAGAGGCCAGTTTGACCGCCTAGGGAGATTAGAGTATCGGTCGA” was tested. Which binding signal did it give?
Answer: 3.28 log2 normalized intensity

Question: “CTGAGAAGATGAAAGACGAAAGGGACTTTGGCCTAGGGAGATTAGAGTATCGGTCGA” was tested. Which binding signal did it give?
Answer: 2.82 log2 normalized intensity

Question: For “CAACTGACATCTGGAAATGTTTGTAGGGACGCCTAGGGAGATTAGAGTATCGGTCGA”, which binding signal is on record?
Answer: 0.67 log2 normalized intensity

Question: How did the binding signal turn out when “GAGTCTGTTGTCTAACATTTTTGACCTTCAGCCTAGGGAGATTAGAGTATCGGTCGA” was run?
Answer: 4.68 log2 normalized intensity

Question: For “AGCCGTCTGGTAAATTTCTAACACTCCCCAGCCTAGGGAGATTAGAGTATCGGTCGA”, which binding signal is on record?
Answer: 2.15 log2 normalized intensity

Question: “GGTGAGTCTTTGCCCCTGGACTTTGAATTTGCCTAGGGAGATTAGAGTATCGGTCGA” was tested. Which binding signal did it give?
Answer: 5.75 log2 normalized intensity
